Results on 21 molecules are retold here after PubChem BioAssay (NCI).

Assay [1] is described as follows: NCI Yeast Anticancer Drug Screen. Data for the rad50 strain (AID 155).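 Note: 0% = growth of vehicle-only cultures of the same strain.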 The note with it: S. cerevisiae rad50 strain growth inhibition; at 50.0 µM; active compounds read high. Put shortly: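 Readout: growth inhibition relative to vehicle-treated cultures. Compound exposure was carried out in a genetically defined yeast strain deficient in DNA damage repair.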
A short description of assay [2]: NCI Yeast Anticancer Drug Screen. Data for the mec2-1 strain (AID 157). The note with it: S. cerevisiae mec2-1 strain, at 50.0 µM, active compounds read high. In outline:
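Test agents were screened against the mec2-1 yeast strain, with defined DNA repair or cell cycle alteration. Growth was scored as inhibition against vehicle-only controls.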

Assay [3] can be described thus: NCI Yeast Anticancer Drug Screen. Data for the sgs1 mgt1 strain (AID 161).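 Note: 0% = growth of cultures given vehicle only.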 As to conditions: S. cerevisiae sgs1 mgt1 strain, at 50.0 µM, active compounds read high. Put shortly: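 Read-out: growth inhibition vs vehicle controls. Cells: mutant yeast strain deficient in DNA damage repair.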
Assay [4] is described as follows: NCI Yeast Anticancer Drug Screen. Data for the cln2 rad14 strain (AID 165).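 Note: 0% = growth equal to vehicle treated cultures.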 The note with it: S. cerevisiae cln2 rad14 strain, at 50.0 µM, active compounds read high. In outline:
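Growth of compound-exposed yeast (cln2 rad14 genotype) measured and expressed as inhibition relative to vehicle.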

The nature of assay [5]: NCI Yeast Anticancer Drug Screen. Data for the bub3 strain (AID 167). The note with it: S. cerevisiae bub3 mutant strain, at 50.0 µM, active compounds read high. In outline: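 Readout: yeast growth inhibition, expressed relative to vehicle-only wells. The test organism is a mutant strain from a panel with lesions in DNA repair or checkpoint genes.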
A short description of assay [6]: NCI Yeast Anticancer Drug Screen. Data for the mlh1 rad18 strain (AID 175). As to conditions: S. cerevisiae mlh1 rad18 strain growth inhibition; at 50.0 µM; active compounds read high. Put shortly: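 In this whole-cell yeast screen, a strain with altered DNA damage repair is challenged with compound, and its growth is measured against matched vehicle-treated controls.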

SMILES strings stand for the structures. Compounds without any hit were thinned out: in the full panel of roughly 79,000, 15% have a hit. A number with no mark means an inactive call. Activity calls are given as the source filed them. Cut-off read from the data, not from the text of the source: active = growth inhibition above about 70%; inactive = the rest.

On to `COC(=O)C(C)C1Sc2ccccc2NC1=O` (stereo unspecified), for which the growth inhibition in assay [1] was 4.6%; in assay [2], 1.85%; in assay [3] it was -17.3%; in assay [4], -4%; in assay [5], -16.6%; in assay [6] it was 2.6%.

In the case of `N#CC(C(=O)CCCC(=O)Nc1ccc(Cl)cc1Cl)c1ccccc1` (stereo unspecified), the growth inhibition was -39% in assay [1]; -13.6% in assay [2]; -6.95% in assay [3]; 13.2% in assay [4]; -16% in assay [5]; -28.1% in assay [6].

For the molecule `CC(C)NC(=O)OCc1c(COC(=O)NC(C)C)c(Sc2ccccc2)n2c1CCC2`, the growth inhibition in assay [1] was 6.6%; in assay [2] it was -17.1%; in assay [3], 1.85%; in assay [4] it was -27.6%; in assay [5], 9.1%; in assay [6] it was 16.2%.

Turning to `O=C(O)c1cc(Cl)ccc1-c1ccc(Cl)cc1C(=O)Nc1ccc2c(c1)Cc1ccccc1-2`, the growth inhibition in assay [1] is 91.3% (active); in assay [2], 89.7% (active); in assay [3] it was 94.6% (active); in assay [4], 87.8% (active); in assay [5], 85.3% (active); in assay [6], 94.9% (active).

With `Nc1c2c(nn1-c1ccccc1)C(=O)N(CCc1ccccc1)C2`, the growth inhibition in assay [1] is 0.25%; in assay [2], 14.2%; in assay [3], -6.05%; in assay [4], -0.65%; in assay [5] it was -3.25%; in assay [6], -1.4%.

For `C(=C\c1csnn1)/c1cccnc1`, the growth inhibition in assay [1] was 29.9%; in assay [2] it was -1.95%; in assay [3], 2.05%; in assay [4], 6.35%; in assay [5] it was 9.3%; in assay [6], 5.75%.

As for `Cc1ccc2c(c1)CCCN2`, the growth inhibition was 7.2% in assay [1]; 11.2% in assay [2]; 4.65% in assay [3]; 21.6% in assay [4]; 9.8% in assay [5]; 7.55% in assay [6].

`CCCCC1C(=O)N=C2C=CC=CN2C1=O` (stereo unspecified): the growth inhibition in assay [1] was -2.15%; in assay [2] it was -16.9%; in assay [3], -5.75%; in assay [4], 3.5%; in assay [5] it was -24.2%; in assay [6] it was -7.4%.

As to `CC(=O)Nc1ccc(OC(=O)Nc2ccc(C)c(NC(=O)Oc3ccc(NC(C)=O)cc3)c2)cc1`, the growth inhibition in assay [1] is 6.35%; in assay [2], -6.95%; in assay [3], 6.15%; in assay [4] it was 24.5%; in assay [5], 17.2%; in assay [6], 7.25%.

In the case of `CC(C)CCNc1nc(N)[nH]c(=O)c1NC=O`, the growth inhibition in assay [1] is -16.7%; in assay [2], 16.1%; in assay [3], -0.55%; in assay [4] it was 7.5%; in assay [5], 2.7%; in assay [6], -56.6%.

As to `CCC[C@@H]1CCCC[C@H]1C`, the growth inhibition in assay [1] is 0.55%; in assay [2], -1.95%; in assay [3] it was -5.3%; in assay [4], -2.2%; in assay [5], -14.2%; in assay [6], 0.5%.

For `CC(=O)C1CCC2C3CC=C4CC(O)C=CC4(C)C3CCC12C` (stereo unspecified), the growth inhibition is 7.6% in assay [1]; 22.1% in assay [2]; 11.2% in assay [3]; -1.65% in assay [4]; 5.1% in assay [5]; 17.9% in assay [6].

For `Cc1cccc(C(=O)OC2CCCCC2)c1`, the growth inhibition in assay [1] was 1.85%; in assay [2] it was 1.2%; in assay [3], -3.1%; in assay [4], -30.4%; in assay [5] it was 23.9%; in assay [6], 0.5%.

`NC(N)=NC(CC(=O)O)c1ccccc1` (stereo unspecified): the growth inhibition in assay [1] was -1.15%; in assay [2], -20%; in assay [3], -26.4%; in assay [4], -26.2%; in assay [5], -46.4%; in assay [6], 10.2%.

Consider `Cc1c(-c2ccccc2)nnn1-c1ccc(F)cc1F`, for which the growth inhibition in assay [1] was 1.7%; in assay [2], -28.8%; in assay [3] it was 13.4%; in assay [4], -10.6%; in assay [5] it was 20.8%; in assay [6] it was -9.35%.

`CCN(CC)c1ccc(NC(=S)Nc2ccc(N(CC)CC)cc2)cc1`: the growth inhibition in assay [1] was 23.3%; in assay [2], -0.5%; in assay [3], 4.95%; in assay [4], -66%; in assay [5] it was 22.2%; in assay [6], -22.9%.

As to `CCCn1c(CC)nc([N+](=O)[O-])c1Sc1ncn[nH]1`, the growth inhibition in assay [1] is -14.7%; in assay [2] it was -23.1%; in assay [3], -7.1%; in assay [4], 9.1%; in assay [5], -5.6%; in assay [6], -11.5%.

Take `CC(CNC(=O)c1ccccc1)(CNC(=O)c1ccccc1)[N+](=O)[O-]`: the growth inhibition is 8.95% in assay [1]; 1.35% in assay [2]; -3.2% in assay [3]; 6.75% in assay [4]; 0.8% in assay [5]; 3.85% in assay [6].

Turning to `NC(CCC(=O)O)C(=O)NC(Cc1c[nH]c2ccccc12)C(=O)O` (stereo unspecified), the growth inhibition in assay [1] was -12.7%; in assay [2] it was 12.3%; in assay [3], -5.05%; in assay [4], -23.1%; in assay [5], -22.4%; in assay [6], -24.6%.

With `CC(=O)N1c2ccccc2S(=O)(=O)c2ccccc21`, the growth inhibition in assay [1] is 1.6%; in assay [2], 12.7%; in assay [3], 0.75%; in assay [4], -15.9%; in assay [5], 2.05%; in assay [6] it was 0.25%.

As to `CC(C)(C)CC(C)(O)COC(=S)S` (stereo unspecified), the growth inhibition is -10.5% in assay [1]; -18% in assay [2]; 1.65% in assay [3]; -11.2% in assay [4]; -7.45% in assay [5]; 0.55% in assay [6].
